Source: PubChem BioAssay (Tox21)
“And” between values parts separate entries of the source, which are not always exact repeats. Equal entries are not always repeated. Records with an inconclusive call do not appear. Where a call stands in place of a potency, no number is given. Some compounds were tested as several samples or in several runs, with calls that do not always agree. The source made the active and inactive calls. Calls follow the shape of the dose curve; as a rule, active = well fitted inhibition curve with a large enough effect in the signal ratio in the repeat runs (not every such curve was filed as active); inconclusive = weak or mixed curves; inactive = flat fitted curve, though single readings scatter; the % refers to the signal ratio.

These molecules were tested against Progesterone receptor (Homo sapiens) (UniProt P06401) (assay: qHTS assay to identify small molecule antagonists of the progesterone receptor (PR) signaling pathway (AID 1346795)). Details: PR-UAS-bla HEK293T, beta-lactamase FRET ratio, 16 h; series mostly up to 92.4 µM; activity change, negative = inhibition: at the top concentration.
Text: National Center for Advancing Translational Sciences [NCATS]
NIH Chemical Genomics Center [NCGC]
U.S. Environmental Protection Agency [EPA]
National Institutes of Environmental Health Sciences [NIEHS]
National Toxicology Program [NTP]
U.S. Food and Drug Administration [FDA]
Progesterone receptor (PR), a nuclear hormone receptor, plays an important role in development, metabolic homeostasis and reproduction. […] Endocrine disrupting chemicals (EDCs) and their interactions with steroid hormone receptors like PR causes disruption of normal endocrine function. To identify the compounds that inhibit PR signaling, a PR-UAS-bla GripTite cell line i.e. PR-UAS-bla HEK293T (Invitrogen, Carlsbad, CA, USA) containing a beta-lactamase reporter gene under the control of an Upstream Activator Sequence (UAS) was used to screen Tox21 10K compound library.
Tox21 Assay Protocol Summary:
PR-UAS-bla HEK293T cells were dispensed at 3,000 cells/4 uL of assay medium containing 2% charcoal stripped FBS per well into black wall/clear-bottom 1536-well plates using a Multidrop Combi (ThermoFisher Scientific, Waltham, MA) dispenser. After the assay plates were incubated at a 37C and 5% CO2 for 6 hr, 23 nL of compounds dissolved in DMSO, positive controls or DMSO only was transferred to the assay plate by a Pintool station (Kalypsys, San Diego, CA), followed by addition of 1 uL (1nM as final concentration) of Promegestone (R5020) in assay medium using a BioRAPTR FRD (Flying Reagent Dispenser, Aurora Discovery, San Diego, CA). The plates were incubated at 37C and 5% CO2 for 16 hr. Then 1 uL of LiveBLAzer B/G FRET substrate was added using a FRD. After the plates were incubated at room temperature for 2 hours, fluorescence intensity was measured by an Envision plate reader (PerkinElmer, Shelton, CT).
Potency is read from the fitted curve at half-maximal effect.

Chain of Progesterone receptor (Homo sapiens) (P06401 whole entry, looked up): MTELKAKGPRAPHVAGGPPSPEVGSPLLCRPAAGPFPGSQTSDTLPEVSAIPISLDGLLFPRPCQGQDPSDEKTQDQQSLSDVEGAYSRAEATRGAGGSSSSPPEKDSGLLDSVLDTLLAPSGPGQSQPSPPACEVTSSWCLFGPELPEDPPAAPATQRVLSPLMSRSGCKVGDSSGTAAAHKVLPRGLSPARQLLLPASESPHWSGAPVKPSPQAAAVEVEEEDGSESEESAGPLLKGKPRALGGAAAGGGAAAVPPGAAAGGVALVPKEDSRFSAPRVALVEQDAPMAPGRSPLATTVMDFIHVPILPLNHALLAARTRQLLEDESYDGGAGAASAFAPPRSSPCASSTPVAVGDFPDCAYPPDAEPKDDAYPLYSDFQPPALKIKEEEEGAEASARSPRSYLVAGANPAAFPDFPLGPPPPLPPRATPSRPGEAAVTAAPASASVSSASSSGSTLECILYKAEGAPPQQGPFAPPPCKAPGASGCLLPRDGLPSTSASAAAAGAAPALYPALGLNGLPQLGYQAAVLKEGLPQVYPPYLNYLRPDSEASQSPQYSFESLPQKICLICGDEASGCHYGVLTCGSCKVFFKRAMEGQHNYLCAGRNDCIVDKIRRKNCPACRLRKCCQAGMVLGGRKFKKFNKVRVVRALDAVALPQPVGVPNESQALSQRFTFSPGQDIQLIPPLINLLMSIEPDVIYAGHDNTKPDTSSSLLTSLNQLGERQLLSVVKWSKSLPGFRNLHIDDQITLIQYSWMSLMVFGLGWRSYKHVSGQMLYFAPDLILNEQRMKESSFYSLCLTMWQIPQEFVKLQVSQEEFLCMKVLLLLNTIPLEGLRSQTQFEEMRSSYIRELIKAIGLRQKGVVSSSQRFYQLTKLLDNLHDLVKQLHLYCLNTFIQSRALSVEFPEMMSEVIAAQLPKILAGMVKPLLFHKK

| Structure (SMILES) | Potency | activity change, negative = inhibition |
| --- | --- | --- |
| C[C@]12C=CC(=O)C=C1CC[C@H]1[C@@H]3C[C@@H](O)[C@](O)(C(=O)CO)[C@@]3(C)C[C@H](O)[C@@]12F | inactive |  |
| CC(C)(Oc1ccc(Cl)cc1)C(=O)O | inactive |  |
| CCCCCCOCCOCCO | inactive |  |
| C1CN(SSN2CCOCC2)CCO1 | inactive |  |
| ClC/C=C/CCl | inactive |  |
| CN(C)/N=N/c1nc[nH]c1C(N)=O |  | -2.74% (inactive) |
| Cc1ccc2c(c1)C(=O)OC2=O | inactive |  |
| CC(C)(C)c1cccc(C(C)(C)C)c1O |  | -0.261% (inactive) |
| C=CCOC(=O)C(=C)C | inactive |  |
| NC[C@H](O)c1ccc(O)c(O)c1 | inactive |  |
| COc1ccc(C(=O)c2ccccc2O)c(O)c1 | 27.2 µM (active) and 23.7 µM (active) |  |
| CC(=O)Nc1ccc2c(c1)Cc1cc(NC(C)=O)ccc1-2 | inactive |  |
| C=CCNCC=C | inactive |  |
| CC(C)[N+](C)(CCOC(=O)C1c2ccccc2Oc2ccccc21)C(C)C | inactive |  |
| FC(F)(F)C(Cl)Br (stereo not given) | inactive |  |
| C=C[C@H]1CN2CC[C@H]1C[C@@H]2[C@@H](O)c1ccnc2ccc(OC)cc12 | inactive |  |
| CN(C)C | inactive |  |
| CCCCCC=O | inactive |  |
| C=CC(C)(O)CCC=C(C)C (stereo not given) | inactive |  |
| C=C1C[C@H]2[C@@H]3C=C(C)C4=CC(=O)CC[C@]4(C)[C@H]3CC[C@]2(C)[C@@]1(OC(C)=O)C(C)=O |  | -7.33% [at 42.5 µM] (inactive) |

| Structure (SMILES) | Potency | activity change, negative = inhibition |
| --- | --- | --- |
| O=C(O)COCCN1CCN(C(c2ccccc2)c2ccc(Cl)cc2)CC1 (stereo not given) | inactive |  |
| Oc1c(Cl)ccc(Cl)c1Cl | inactive |  |
| Cc1ccc([N+](=O)[O-])c(C)c1 |  | -0.0745% (inactive) |
| CNC[C@H](O)c1ccc(O)c(O)c1 | inactive |  |
| Cc1ccc(S(=O)(=O)O)cc1C | inactive |  |
| c1ccc2c(c1)ccc1cc3c(ccc4ccccc43)cc12 | inactive |  |
| CC(=O)OC(C)C | inactive |  |
| Cc1ccc(S(=O)(=O)NCl)cc1 | inactive |  |
| O=Cc1ccccc1C=O |  | 3.14% [at 42.5 µM] (inactive) |
| NCCOCCO | inactive |  |
| C=C[Si](OCCOC)(OCCOC)OCCOC | inactive |  |
| CC(=O)Oc1c(C)c(C)c2c(c1C)CC[C@@](C)(CCC[C@H](C)CCC[C@H](C)CCCC(C)C)O2 | inactive |  |
| CC(=O)Oc1ccc(C(c2ccc(OC(C)=O)cc2)c2ccccn2)cc1 |  | -15.6% [at 42.5 µM] (inactive) |
| C/C=C/C(=O)N(CC)c1ccccc1C | inactive |  |
| OC[C@H]1O[C@@H]2O[C@H]3[C@H](O)[C@@H](O)[C@@H](O[C@H]4[C@H](O)[C@@H](O)[C@@H](O[C@H]5[C@H](O)[C@@H](O)[C@@H](O[C@H]6[C@H](O)[C@@H](O)[C@@H](O[C@H]7[C@H](O)[C@@H](O)[C@@H](O[C@H]1[C@H](O)[C@H]2O)O[C@@H]7CO)O[C@@H]6CO)O[C@@H]5CO)O[C@@H]4CO)O[C@@H]3CO | inactive and 22.9 µM (active) |  |
| Cc1ccc(C(C)(C)C)c(O)c1 |  | -4.97% (inactive) |
| COc1ccc(-c2coc3cc(O)cc(O)c3c2=O)cc1 | 6.11 µM (active) |  |
| Cc1ccc(C)c(O)c1 | inactive |  |
| C[N+](C)(C)CCO | inactive |  |
| CCC(Cc1c(I)cc(I)c(N)c1I)C(=O)O (stereo not given) |  | -25% [at 42.5 µM] (inactive) |
